# MsrA inhibitor: bovine MsrA inhibition | purified bovine MsrA, absorbance read-out | inhibition, % at 15.5 µM | 360,000 compounds, 0.75% hits | AID 651718;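 further: 0% = vehicle wells with enzyme and 100% = reference inhibitor wells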
# bovine MsrA act: activates bovine MsrA enzyme. activation, % at 10.6 µM. 360,000 compounds, 0.3% hits. purified bovine MsrA, absorbance read-out. AID 602163; in the data active means activation above about 7.5%;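 further: 0% = vehicle and 100% = reference activator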
# DAGLB inh: diacylglycerol lipase beta (human) inhibition; Q8NCG7; HEK293T DAGLB membrane lysate, EnzChek fluorogenic substrate; inhibition, % at 5.17 µM; 340,000 compounds, 0.059% hits; AID 504411; in the data active means inhibition above about 34%;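 further: 0% = enzyme with vehicle and 100% = wells lacking enzyme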
# Target sequence (Q8NCG7 whole entry, looked up): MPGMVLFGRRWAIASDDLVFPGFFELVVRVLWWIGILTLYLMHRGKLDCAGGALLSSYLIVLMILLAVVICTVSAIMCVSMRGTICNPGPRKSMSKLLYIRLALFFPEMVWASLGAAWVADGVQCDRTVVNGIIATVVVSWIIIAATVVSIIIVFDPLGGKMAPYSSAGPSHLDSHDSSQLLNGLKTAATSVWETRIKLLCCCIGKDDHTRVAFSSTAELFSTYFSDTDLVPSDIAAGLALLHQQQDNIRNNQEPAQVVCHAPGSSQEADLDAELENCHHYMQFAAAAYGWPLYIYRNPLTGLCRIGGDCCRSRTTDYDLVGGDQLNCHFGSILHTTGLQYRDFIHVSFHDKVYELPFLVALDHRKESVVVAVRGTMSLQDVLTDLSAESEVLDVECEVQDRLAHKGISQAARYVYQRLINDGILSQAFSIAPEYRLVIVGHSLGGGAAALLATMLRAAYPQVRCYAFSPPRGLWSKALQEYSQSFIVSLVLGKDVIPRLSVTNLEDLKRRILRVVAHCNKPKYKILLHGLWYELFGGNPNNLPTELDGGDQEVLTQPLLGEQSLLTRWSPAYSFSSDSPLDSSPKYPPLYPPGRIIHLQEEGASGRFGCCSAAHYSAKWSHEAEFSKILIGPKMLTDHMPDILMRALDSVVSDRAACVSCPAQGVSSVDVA
# DSG3 Ab inh: inhibitors of pemphigus antibody binding to human desmoglein-3. 310,000 compounds, 0.48% hits. P32926. DSG3-coupled beads, scFv-anti-DSG3-GFP binding, flow cytometry; hits give low values. binding (percent of control), % at 10 µM;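 active means binding more than 3 SD below its plate's average and above zero; inconclusive means below that plate limit but binding exactly zero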;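 further: hits lower antibody fragment binding to DSG3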
# NadD block: NadD (S. aureus) enzyme inhibition; inhibition, % at 20 µM; purified NadD enzyme, colorimetric absorbance read-out; AID 602399; 360,000 compounds, 0.78% hits; in the data active means inhibition above about 26%
# rCAG RNA binder: binds r(CAG) RNA repeats. r(CAG) RNA repeat, TO-PRO-1 dye displacement fluorescence. inhibition, % at 3 µM. 370,000 compounds, 1.3% hits. AID 651821;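 active means inhibition above the plate cutoff, the mean of all test compounds on that plate plus 3 SD, cut at about 35% in these data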;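 further: 0% = DMSO alone and 100% = 100 µM mitoxantrone as full dye displacement; higher means more dye released from RNA so lower well fluorescence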
# MsrA conf: confirmation of bovine MsrA inhibitors; shares compounds with MsrA inhibitor; purified bovine MsrA, absorbance read-out; inhibition, % at 15.5 µM; 2,300 compounds, 41% hits;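 further: coupled to thioredoxin reductase with NADPH and selenocystamine and DMSO as substrate; 0% = vehicle only and 100% = full effect of reference inhibitor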
# Active calls of the source: *; ? = inconclusive; nt = no result given. An excerpt weighted towards active compounds, which were near 3.2% of everything screened. Unless noted, no stated cut-off is given here; in the data, active means inhibition above about 4.5%; inactive means the rest.
SMILES,MsrA inhibitor,bovine MsrA act,DAGLB inh,DSG3 Ab inh,NadD block,rCAG RNA binder,MsrA conf
COc1ccc(NC(=O)/C=C/c2ccc(Br)o2)cn1,5.3*,-7,0,97,8,2,2
COc1cc2c(cc1[N+](=O)[O-])n(C(C)C)c(=O)n2C(C)C,8.7*,-4,-2,108,-4,-8,6.3*
Cc1ccc(/C(CSc2nccn2-c2ncc(C(F)(F)F)cc2Cl)=N\O)cc1,8.6*,1,0,107,-7,1,0
O=C(CNC(=O)c1ccc2ccccc2c1)NCc1ccc(F)cc1,0,-5,-5,100,-9,0,nt
O=C(CSc1nnc(-c2cccs2)n1Cc1ccco1)Nc1ccc(OCc2ccccc2)cc1,nt,nt,nt,nt,nt,9,nt
CCC(=O)/C=C1\Sc2ccc(OC)cc2N1CC,5.7*,-7,0,105,3,-1,4
COc1ccc(C2=NN(C(=O)CCC(=O)O)C(c3ccccc3)C2)cc1 (stereo unspecified),0,-3,0,102,1,5,nt
COc1ccc(-c2cc(C(=O)OCC(=O)N3CCOCC3)c3ccccc3n2)cc1,4.7*,-6,-5,93,-3,0,1
Cn1cc(C(=O)N/N=C/c2cccs2)c2ccccc21,5.2*,-5,-4,96,1,2,5.2*
CCOc1ccc(/C=N/n2nnnc2N)cc1OCC,4.8*,-4,1,114,-1,-2,2
COc1cccc(Oc2nnnn2-c2ccccc2)c1,4.7*,-3,-2,96,0,-1,1
CC1CCCCC12NC(=O)N(CC(=O)N1CCN(S(=O)(=O)c3ccc(Cl)s3)CC1)C2=O (stereo unspecified),0,-6,-3,112,3,5,nt
COc1cccc(C=NNC(=O)CSc2nc3ccccc3[nH]2)c1O,nt,nt,nt,nt,nt,10,nt
CN1CCCCC1(C)C(=O)NCc1ccc(F)cc1 (stereo unspecified),-1,-3,nt,nt,-6,2,nt
Cc1nnc(SCC(=O)Nc2cccc(S(=O)(=O)N3CCCC3)c2)n1C1CC1,0,-3,-1,102,6,6,nt
CC1=CN2C(=N)/C(=C/c3ccco3)C(=O)N=C2S1,4,-3,0,105,-1,6,nt
COC(=O)CC[C@H](/C=C/C(=O)OC(C)(C)C)Sc1ccc(C(C)(C)C)cc1,nt,nt,nt,nt,nt,1,nt
CN1CCN(CC(=O)Nc2cc(N3CCOCC3)ccc2[N+](=O)[O-])CC1,4.8*,-3,1,107,-4,-4,0
COC(=O)[C@]12C[C@H](CC(=O)NCCc3ccccc3OC)C(=O)N(Cc3cccc4ccccc34)C1=C[C@H](C(C)(C)C)O[C@@H]2C,nt,nt,nt,nt,nt,7,nt
COc1ccc(/C=C/C(=O)NC(=S)NNC(=O)c2cccnc2)cc1,6.0*,-2,-4,84,3,10,5.2*
C=CCNc1sc(C(=O)C(C)(C)C)c(N)c1C#N,3,-7,3,114,1,-5,nt
CN(C)c1ccc(C(=O)c2ccccc2C(=O)O)c(O)c1,6.4*,-8,-1,102,-1,0,5.8*
Cc1ccc(Cc2c(-c3ccc(C)cc3)nc3ccc(Br)cn23)cc1,0,-2,-8,111,11,21,nt
O=c1c2ccccc2sn1-c1ccccc1F,0,6,1,nt,8,1,nt
CC(C)C[C@H]1CN(CCCC[C@@H]2CNC(=O)C(=O)N2Cc2ccccc2)C(=O)C(=O)N1CCc1ccccc1,3,-3,nt,nt,15,-3,nt
SMILES,MsrA inhibitor,bovine MsrA act,DAGLB inh,DSG3 Ab inh,NadD block,rCAG RNA binder,MsrA conf
O=[N+]([O-])c1cc(S(=O)(=O)N2CCCC2)ccc1N/N=C/c1ccccn1,0,-2,3,103,-3,5,nt
CC(=O)NCc1ccc(S(=O)(=O)N/N=C/c2ccc(N(C)C)cc2)cc1,5.6*,-4,0,103,0,3,3
O=C(N=Nc1c(O)[nH]c2ccccc12)c1ccco1,6.8*,-9,-1,100,-6,6,5.0*
O=S(=O)(Nc1cccc(-c2cn3cccnc3n2)c1)c1ccccc1,2,-3,-1,111,1,3,nt
Cc1ccc(C)n1-n1c(C)nc2scc(-c3ccccc3)c2c1=O,27*,-4,-7,99,-1,-3,26*
CCCCCC(=O)NC1CCCCN(Cc2ccc(Cl)cc2)C1=O (stereo unspecified),nt,nt,nt,nt,nt,2,nt
CC(C)CNC(=O)C1(C)CCCN1C(=O)c1ccncc1 (stereo unspecified),-1,0,nt,nt,-1,1,nt
CC(C)(C)C(C(=O)NC1CCCC1)N1CCN(c2ncccc2C#N)CC1 (stereo unspecified),-1,nt,nt,nt,nt,1,nt
Cc1ccc(C)c(OCC(=O)N/N=C\c2cccn2C)c1,5.1*,-14,1,105,1,-4,1
CCSc1nnc(-c2ccco2)n1C,nt,nt,nt,nt,nt,-1,nt
CC(=O)c1ccc(N2CCN(S(=O)(=O)c3c(C(=O)N4CCCC4)c(C)n(C)c3C)CC2)cc1,5.1*,-3,4,?,-2,-1,4
O=C(Nc1nc2c(s1)CCCC2=O)c1cnccn1,4.7*,-4,2,102,-6,0,3
N#C/C(=C\c1cccs1)C(=O)NCc1cccnc1,5.5*,-9,-1,85,-5,-3,4
CCN(C1=NS(=O)(=O)c2ccccc21)N(CC)S(=O)(=O)c1ccc(C)cc1,1,3,-6,99,-2,-1,nt
O=c1c(Cl)c(N2CCOCC2)cnn1-c1nc2ccccc2[nH]1,4.8*,-4,-2,100,0,-1,3
Clc1ccccc1/C=C/C=N/Nc1nc(N2CCOCC2)nc(N2CCOCC2)n1,5.3*,-2,-3,104,1,-5,4
COCCCNc1cc(C)nc2ccccc12,2,-6,-2,92,6,-2,nt
Cc1ccc(/C=N/NC(=O)c2cccs2)s1,6.7*,-6,-1,94,-4,0,4.9*
Oc1ccc(C=NN=Cc2ccco2)c(O)c1,4.9*,-6,1,99,-3,3,5.4*
Oc1ccc(C(=Nc2ccccc2)c2ccccc2)c(O)c1,5.3*,-5,-4,nt,-5,1,1
O=S(=O)(c1ccc(NC(=S)N/N=C/c2ccc(N3CCOCC3)cc2)cc1)N1CCOCC1,0,0,0,98,1,6,nt
O=C(N/N=C/C(Cl)=C/c1ccc([N+](=O)[O-])cc1)C(=O)Nc1cccc(C(=O)O)c1,9.2*,-5,3,101,4,18,5.3*
